Laboratory results published in paper PMC7862700, “An all-to-all approach to the identification of sequence-specific readers for epigenetic DNA modifications on cytosine”.

Assays:
Assay in all cases: DAPPL (digital affinity profiling via proximity ligation, sequencing); 10 mM Tris-HCl pH 7.5, 50 mM NaCl, 1 mM DTT, 4% glycerol, room temperature, 30 min; GST-TFs on glutathione beads, 16-mer random dsDNA library, 0.1% formaldehyde crosslink after washing; high values mean tight binding
[1] = molecular target: T1, FLI1 (Homo sapiens, UniProt Q01543 1-452); conditions: protein: recombinant; tags: N-terminal GST; dsDNA, one strand shown
T1 sequence: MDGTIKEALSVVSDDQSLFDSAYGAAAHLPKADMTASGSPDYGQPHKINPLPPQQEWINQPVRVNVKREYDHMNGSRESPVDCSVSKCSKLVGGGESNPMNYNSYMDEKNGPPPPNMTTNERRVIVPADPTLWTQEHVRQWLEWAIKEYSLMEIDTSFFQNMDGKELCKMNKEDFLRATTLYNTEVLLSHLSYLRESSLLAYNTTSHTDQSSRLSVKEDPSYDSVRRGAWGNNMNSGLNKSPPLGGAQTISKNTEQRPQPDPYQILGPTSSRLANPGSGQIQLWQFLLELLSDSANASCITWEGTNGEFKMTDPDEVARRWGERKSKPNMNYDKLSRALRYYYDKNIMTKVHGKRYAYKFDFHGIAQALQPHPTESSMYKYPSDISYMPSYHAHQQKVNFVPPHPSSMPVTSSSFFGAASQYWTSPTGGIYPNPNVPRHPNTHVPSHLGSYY
Outline: (§1)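 Pools of DNA-barcoded human transcription factors, expressed in yeast as GST fusions on glutathione beads and combined with a tag-only sample, were incubated with 200 nmole of a 16-mer random double-stranded DNA library. Incubation took 30 min at room temperature in Tris/NaCl/DTT/glycerol buffer and was followed by washing, 0.1% formaldehyde crosslinking, proximity ligation (BsaI/T4 ligase, 1 h, 37 °C), PCR amplification and sequencing on an Illumina NextSeq500. Binding signal is the ratio of a hexamer's read frequency for a factor to its frequency for the tag-only sample.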

[2] = molecular target: T2, ELK1 (Homo sapiens, UniProt P19419 1-428); conditions: protein: recombinant; tags: N-terminal GST; dsDNA, one strand shown
T2 sequence: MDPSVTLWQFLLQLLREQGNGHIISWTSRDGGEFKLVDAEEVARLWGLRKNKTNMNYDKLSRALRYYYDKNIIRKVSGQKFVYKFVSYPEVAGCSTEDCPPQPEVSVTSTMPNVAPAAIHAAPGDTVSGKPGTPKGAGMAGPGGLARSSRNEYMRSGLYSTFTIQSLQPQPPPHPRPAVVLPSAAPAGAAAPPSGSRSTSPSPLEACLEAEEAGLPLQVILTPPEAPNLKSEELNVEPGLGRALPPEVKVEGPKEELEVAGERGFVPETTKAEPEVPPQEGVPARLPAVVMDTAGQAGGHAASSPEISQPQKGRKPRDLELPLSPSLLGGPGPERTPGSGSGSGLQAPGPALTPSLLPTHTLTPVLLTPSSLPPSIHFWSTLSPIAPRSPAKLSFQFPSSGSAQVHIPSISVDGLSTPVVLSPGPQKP
Outline: as §1

[3] = molecular target: T3, GABPA (Homo sapiens, UniProt Q06546 1-454); conditions: protein: recombinant; tags: N-terminal GST; dsDNA, one strand shown
T3 sequence: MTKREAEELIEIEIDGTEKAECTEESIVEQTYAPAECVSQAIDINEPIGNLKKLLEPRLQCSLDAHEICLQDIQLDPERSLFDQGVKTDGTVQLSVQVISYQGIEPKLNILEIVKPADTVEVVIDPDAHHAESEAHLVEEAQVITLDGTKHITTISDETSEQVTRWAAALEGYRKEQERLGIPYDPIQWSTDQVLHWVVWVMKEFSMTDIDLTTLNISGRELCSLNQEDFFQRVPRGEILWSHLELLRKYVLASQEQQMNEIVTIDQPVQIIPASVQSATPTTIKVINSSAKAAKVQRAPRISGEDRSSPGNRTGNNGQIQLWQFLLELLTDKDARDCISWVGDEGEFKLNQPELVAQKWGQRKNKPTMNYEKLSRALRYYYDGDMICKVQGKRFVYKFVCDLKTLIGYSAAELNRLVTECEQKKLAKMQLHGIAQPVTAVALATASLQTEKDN
Outline: as §1

[4] = molecular target: T4, ERG (Homo sapiens, UniProt P11308 1-479); conditions: protein: recombinant; tags: N-terminal GST; dsDNA, one strand shown
T4 sequence: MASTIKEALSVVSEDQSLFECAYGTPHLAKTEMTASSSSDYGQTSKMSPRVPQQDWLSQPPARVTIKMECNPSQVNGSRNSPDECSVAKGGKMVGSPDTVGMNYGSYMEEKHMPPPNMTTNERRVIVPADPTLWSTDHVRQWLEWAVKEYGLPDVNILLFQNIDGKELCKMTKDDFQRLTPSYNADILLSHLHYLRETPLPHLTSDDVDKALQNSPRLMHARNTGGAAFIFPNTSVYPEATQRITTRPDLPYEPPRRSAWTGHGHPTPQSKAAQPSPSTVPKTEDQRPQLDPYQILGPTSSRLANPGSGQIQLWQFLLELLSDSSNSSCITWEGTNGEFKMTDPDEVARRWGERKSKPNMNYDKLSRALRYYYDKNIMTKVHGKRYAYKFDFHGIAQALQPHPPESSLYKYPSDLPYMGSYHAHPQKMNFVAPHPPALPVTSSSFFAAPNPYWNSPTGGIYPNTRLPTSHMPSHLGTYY
Outline: as §1

[5] = molecular target: ELF1 (Homo sapiens, UniProt P32519 1-619); conditions: protein: recombinant; tags: N-terminal GST; dsDNA, one strand shown
ELF1, sequence (P32519 whole entry): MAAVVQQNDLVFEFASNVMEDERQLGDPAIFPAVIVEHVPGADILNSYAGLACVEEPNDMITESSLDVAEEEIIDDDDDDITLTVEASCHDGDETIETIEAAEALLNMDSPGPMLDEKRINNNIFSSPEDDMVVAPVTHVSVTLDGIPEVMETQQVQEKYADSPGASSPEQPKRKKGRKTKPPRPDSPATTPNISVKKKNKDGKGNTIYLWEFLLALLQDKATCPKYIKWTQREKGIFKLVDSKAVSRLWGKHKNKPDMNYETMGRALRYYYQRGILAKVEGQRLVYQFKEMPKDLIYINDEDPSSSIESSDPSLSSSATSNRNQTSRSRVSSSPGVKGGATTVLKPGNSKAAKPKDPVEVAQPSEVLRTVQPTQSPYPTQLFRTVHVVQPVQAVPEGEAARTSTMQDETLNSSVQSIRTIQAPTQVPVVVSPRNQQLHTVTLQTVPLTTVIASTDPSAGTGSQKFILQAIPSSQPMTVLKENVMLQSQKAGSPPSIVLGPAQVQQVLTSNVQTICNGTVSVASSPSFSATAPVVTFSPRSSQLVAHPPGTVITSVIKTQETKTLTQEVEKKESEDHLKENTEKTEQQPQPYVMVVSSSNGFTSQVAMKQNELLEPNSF
Outline: as §1

[6] = molecular target: T5, EHF (Homo sapiens, UniProt Q9NZC4 1-300); conditions: protein: recombinant; tags: N-terminal GST; dsDNA, one strand shown
T5 sequence: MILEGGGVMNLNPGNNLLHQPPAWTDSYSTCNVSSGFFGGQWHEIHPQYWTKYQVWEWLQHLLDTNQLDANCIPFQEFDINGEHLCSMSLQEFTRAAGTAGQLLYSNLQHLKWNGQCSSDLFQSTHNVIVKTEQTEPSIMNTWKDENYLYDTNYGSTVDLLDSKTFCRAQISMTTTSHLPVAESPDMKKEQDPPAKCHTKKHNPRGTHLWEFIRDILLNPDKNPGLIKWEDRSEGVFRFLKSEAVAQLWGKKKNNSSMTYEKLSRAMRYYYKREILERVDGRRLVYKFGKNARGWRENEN
Outline: as §1

[7] = molecular target: SPI1 (Homo sapiens, UniProt P17947 1-270); conditions: protein: recombinant; tags: N-terminal GST; dsDNA, one strand shown
Outline: as §1

[8] = molecular target: SPIB (Homo sapiens, UniProt Q01892 1-262); conditions: protein: recombinant; tags: N-terminal GST; dsDNA, one strand shown
SPIB, sequence (Q01892 whole entry): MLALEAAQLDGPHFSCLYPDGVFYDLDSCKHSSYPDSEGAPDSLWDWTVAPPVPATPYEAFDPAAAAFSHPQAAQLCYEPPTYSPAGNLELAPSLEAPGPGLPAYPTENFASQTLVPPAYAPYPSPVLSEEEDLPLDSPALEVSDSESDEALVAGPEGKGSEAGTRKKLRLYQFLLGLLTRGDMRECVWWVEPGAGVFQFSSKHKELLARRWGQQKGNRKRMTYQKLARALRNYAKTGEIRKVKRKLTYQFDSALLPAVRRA
Outline: as §1

[9] = molecular target: T6, ELK3 (Homo sapiens, UniProt P41970 1-407); conditions: protein: recombinant; tags: N-terminal GST; dsDNA, one strand shown
T6 sequence: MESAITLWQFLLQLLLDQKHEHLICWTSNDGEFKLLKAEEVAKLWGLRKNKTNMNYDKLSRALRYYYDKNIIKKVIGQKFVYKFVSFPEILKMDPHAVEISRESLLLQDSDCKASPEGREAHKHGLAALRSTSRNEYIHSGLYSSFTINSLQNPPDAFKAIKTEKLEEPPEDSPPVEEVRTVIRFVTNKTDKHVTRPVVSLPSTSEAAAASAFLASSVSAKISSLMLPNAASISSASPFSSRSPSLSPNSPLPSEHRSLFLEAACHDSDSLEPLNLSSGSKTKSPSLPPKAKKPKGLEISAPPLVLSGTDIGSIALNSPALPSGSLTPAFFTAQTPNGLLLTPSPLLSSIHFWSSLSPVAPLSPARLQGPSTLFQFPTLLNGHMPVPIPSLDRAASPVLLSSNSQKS
Outline: as §1

[10] = molecular target: T7, FEV (Homo sapiens, UniProt Q99581 1-238); conditions: protein: recombinant; tags: N-terminal GST; dsDNA, one strand shown
T7 sequence: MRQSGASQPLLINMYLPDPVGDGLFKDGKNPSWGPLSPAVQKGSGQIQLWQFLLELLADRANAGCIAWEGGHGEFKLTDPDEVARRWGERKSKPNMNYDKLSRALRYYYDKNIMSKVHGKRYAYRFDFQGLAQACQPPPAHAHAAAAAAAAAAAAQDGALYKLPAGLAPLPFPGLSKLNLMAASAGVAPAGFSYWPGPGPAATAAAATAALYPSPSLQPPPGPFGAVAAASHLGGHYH
Outline: as §1

[11] = molecular target: ETV5 (Homo sapiens, UniProt P41161 1-510); conditions: protein: recombinant; tags: N-terminal GST; dsDNA, one strand shown
ETV5, sequence (P41161 whole entry): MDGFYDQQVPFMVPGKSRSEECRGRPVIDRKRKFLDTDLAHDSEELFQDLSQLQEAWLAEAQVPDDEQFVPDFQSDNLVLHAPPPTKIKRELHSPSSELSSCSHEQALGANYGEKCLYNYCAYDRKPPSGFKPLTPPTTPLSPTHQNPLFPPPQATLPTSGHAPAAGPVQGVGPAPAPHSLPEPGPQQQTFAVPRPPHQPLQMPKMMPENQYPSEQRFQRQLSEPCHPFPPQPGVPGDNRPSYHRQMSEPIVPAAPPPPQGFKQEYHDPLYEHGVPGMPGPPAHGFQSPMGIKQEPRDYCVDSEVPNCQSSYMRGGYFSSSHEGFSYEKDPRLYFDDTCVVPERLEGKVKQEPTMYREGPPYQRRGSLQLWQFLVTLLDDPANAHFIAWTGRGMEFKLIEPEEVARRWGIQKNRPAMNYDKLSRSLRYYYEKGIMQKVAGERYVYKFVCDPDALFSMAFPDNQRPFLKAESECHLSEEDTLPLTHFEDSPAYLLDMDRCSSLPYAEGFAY
Outline: as §1

[12] = molecular target: HSF1 (Homo sapiens, UniProt Q00613 1-529); conditions: protein: recombinant; tags: N-terminal GST; chain copies: 3; dsDNA, one strand shown
HSF1, sequence (Q00613 whole entry): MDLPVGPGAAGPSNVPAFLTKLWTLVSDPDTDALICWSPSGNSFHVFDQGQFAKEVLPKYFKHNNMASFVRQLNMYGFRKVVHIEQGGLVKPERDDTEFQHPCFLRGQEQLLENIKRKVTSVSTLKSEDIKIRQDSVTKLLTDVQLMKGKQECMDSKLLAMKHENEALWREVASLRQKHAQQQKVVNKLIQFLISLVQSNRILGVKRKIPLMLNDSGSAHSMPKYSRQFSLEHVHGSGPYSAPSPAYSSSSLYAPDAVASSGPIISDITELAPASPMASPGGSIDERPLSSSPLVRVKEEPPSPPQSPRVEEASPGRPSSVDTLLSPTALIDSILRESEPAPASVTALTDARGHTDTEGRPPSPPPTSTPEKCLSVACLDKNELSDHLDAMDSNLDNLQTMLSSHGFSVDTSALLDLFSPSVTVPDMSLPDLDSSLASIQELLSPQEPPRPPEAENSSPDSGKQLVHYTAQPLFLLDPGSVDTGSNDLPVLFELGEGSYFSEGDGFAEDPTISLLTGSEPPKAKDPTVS
Outline: as §1

[13] = molecular target: T8, SPIC (Homo sapiens, UniProt Q8N5J4 1-248); conditions: protein: recombinant; tags: N-terminal GST; dsDNA, one strand shown
T8 sequence: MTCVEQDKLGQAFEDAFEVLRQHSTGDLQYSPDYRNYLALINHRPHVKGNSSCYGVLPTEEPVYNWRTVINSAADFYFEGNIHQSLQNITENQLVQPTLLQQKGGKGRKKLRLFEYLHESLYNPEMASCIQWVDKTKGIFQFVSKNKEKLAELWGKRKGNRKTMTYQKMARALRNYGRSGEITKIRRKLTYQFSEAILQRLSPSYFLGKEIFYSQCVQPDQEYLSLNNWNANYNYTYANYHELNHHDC
Outline: as §1

[14] = molecular target: ELF4 (Homo sapiens, UniProt Q99607 1-663); conditions: protein: recombinant; tags: N-terminal GST; dsDNA, one strand shown
ELF4, sequence (Q99607 whole entry): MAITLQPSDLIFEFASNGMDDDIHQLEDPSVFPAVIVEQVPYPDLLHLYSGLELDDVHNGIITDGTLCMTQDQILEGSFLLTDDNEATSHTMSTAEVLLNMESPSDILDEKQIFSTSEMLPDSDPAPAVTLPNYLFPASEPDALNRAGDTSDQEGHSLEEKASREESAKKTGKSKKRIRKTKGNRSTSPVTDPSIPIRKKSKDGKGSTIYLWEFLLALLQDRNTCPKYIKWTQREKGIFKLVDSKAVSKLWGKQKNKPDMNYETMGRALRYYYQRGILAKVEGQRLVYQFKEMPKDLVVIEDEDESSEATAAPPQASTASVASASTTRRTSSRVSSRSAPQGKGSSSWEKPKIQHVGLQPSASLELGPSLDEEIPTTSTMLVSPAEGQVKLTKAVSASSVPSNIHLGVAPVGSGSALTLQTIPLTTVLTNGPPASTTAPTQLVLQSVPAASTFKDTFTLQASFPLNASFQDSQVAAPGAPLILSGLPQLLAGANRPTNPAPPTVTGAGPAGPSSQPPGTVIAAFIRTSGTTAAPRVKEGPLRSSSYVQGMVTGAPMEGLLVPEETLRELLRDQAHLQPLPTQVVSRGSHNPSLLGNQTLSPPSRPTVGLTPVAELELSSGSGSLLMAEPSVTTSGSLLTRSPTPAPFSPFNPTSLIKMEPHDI
Outline: as §1

[15] = molecular target: T9, ELK4 (Homo sapiens, UniProt P28324-2 1-405); conditions: protein: recombinant; tags: N-terminal GST; dsDNA, one strand shown
T9 sequence: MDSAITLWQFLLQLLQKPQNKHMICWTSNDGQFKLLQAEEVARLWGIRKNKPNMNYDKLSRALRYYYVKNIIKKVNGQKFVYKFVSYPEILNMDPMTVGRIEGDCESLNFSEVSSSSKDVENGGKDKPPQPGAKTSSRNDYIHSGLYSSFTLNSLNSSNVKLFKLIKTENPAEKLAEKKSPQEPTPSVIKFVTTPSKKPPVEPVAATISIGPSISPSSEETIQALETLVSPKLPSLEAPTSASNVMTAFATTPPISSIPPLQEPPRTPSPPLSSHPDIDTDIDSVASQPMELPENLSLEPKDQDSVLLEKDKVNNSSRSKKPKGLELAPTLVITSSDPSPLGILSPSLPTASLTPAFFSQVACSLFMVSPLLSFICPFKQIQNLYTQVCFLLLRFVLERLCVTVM
Outline: as §1

[16] = molecular target: T10, ETV2 (Homo sapiens, UniProt O00321 1-342); conditions: protein: recombinant; tags: N-terminal GST; dsDNA, one strand shown
T10 sequence: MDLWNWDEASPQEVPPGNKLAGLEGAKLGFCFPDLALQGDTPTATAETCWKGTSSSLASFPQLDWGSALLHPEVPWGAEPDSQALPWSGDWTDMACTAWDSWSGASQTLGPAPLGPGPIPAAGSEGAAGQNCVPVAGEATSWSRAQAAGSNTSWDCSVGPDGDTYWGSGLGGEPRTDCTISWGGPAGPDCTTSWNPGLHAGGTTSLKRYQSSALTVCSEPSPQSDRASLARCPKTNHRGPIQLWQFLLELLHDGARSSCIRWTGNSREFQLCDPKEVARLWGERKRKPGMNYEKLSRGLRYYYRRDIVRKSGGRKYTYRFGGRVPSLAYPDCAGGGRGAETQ
Outline: as §1

[17] = molecular target: T11, ELF3 (Homo sapiens, UniProt P78545 1-371); conditions: protein: recombinant; tags: N-terminal GST; dsDNA, one strand shown
T11 sequence: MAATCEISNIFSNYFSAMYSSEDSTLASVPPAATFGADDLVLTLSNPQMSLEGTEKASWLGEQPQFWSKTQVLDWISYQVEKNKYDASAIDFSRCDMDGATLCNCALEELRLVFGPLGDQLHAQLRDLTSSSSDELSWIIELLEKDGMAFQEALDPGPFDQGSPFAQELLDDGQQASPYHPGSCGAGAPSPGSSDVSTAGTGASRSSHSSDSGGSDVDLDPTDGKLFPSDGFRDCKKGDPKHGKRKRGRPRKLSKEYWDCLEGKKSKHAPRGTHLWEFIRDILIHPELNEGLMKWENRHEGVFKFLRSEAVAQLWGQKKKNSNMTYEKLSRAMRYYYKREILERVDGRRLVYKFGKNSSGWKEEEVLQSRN
Outline: as §1

[18] = molecular target: CRX (Homo sapiens, UniProt O43186 1-299); conditions: protein: recombinant; tags: N-terminal GST; dsDNA, one strand shown
CRX, sequence (O43186 whole entry): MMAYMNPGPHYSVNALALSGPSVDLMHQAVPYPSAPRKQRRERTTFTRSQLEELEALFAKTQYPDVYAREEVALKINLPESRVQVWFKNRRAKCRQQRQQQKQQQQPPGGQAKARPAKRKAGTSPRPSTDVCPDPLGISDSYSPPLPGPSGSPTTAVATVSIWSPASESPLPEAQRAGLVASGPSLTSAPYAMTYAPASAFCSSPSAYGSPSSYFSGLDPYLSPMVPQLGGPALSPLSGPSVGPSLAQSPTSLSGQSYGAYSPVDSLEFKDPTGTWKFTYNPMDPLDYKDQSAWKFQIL
Outline: as §1

[19] = molecular target: ETV1 (Homo sapiens, UniProt P50549 1-477); conditions: protein: recombinant; tags: N-terminal GST; dsDNA, one strand shown
ETV1, sequence (P50549 whole entry): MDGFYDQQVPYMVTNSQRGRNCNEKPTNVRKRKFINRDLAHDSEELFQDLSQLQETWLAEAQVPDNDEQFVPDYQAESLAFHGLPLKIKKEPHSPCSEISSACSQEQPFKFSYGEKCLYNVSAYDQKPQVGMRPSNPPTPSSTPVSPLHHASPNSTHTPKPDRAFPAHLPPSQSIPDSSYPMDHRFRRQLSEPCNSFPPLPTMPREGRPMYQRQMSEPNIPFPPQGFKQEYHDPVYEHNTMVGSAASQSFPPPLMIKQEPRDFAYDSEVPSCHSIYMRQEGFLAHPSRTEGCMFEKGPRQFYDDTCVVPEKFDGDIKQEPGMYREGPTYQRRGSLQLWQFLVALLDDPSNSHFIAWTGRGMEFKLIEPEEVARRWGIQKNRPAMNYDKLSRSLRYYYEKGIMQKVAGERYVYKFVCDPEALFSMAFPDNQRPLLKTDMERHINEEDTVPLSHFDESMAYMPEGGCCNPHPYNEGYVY
Outline: as §1

Question: What does the source list for AGCAAT?
Answer: binding signal [1]: 1.07 fold enrichment (6-mer frequency, TF over GST control); binding signal [2]: 1.15 fold enrichment (6-mer frequency, TF over GST control); binding signal [3]: 1.09 fold enrichment (6-mer frequency, TF over GST control); binding signal [4]: 1.11 fold enrichment (6-mer frequency, TF over GST control); binding signal [5]: 1.18 fold enrichment (6-mer frequency, TF over GST control); binding signal [6]: 1.1 fold enrichment (6-mer frequency, TF over GST control); binding signal [7]: 1.1 fold enrichment (6-mer frequency, TF over GST control); binding signal [8]: 1.18 fold enrichment (6-mer frequency, TF over GST control); binding signal [9]: 1.05 fold enrichment (6-mer frequency, TF over GST control); binding signal [10]: 1.08 fold enrichment (6-mer frequency, TF over GST control); binding signal [11]: 1.14 fold enrichment (6-mer frequency, TF over GST control); binding signal [12]: 1.1 fold enrichment (6-mer frequency, TF over GST control); binding signal [13]: 1.05 fold enrichment (6-mer frequency, TF over GST control); binding signal [14]: 1.2 fold enrichment (6-mer frequency, TF over GST control); binding signal [15]: 1.14 fold enrichment (6-mer frequency, TF over GST control); binding signal [16]: 1.14 fold enrichment (6-mer frequency, TF over GST control); binding signal [17]: 1.13 fold enrichment (6-mer frequency, TF over GST control); binding signal [18]: 1.06 fold enrichment (6-mer frequency, TF over GST control); binding signal [19]: 1.09 fold enrichment (6-mer frequency, TF over GST control)
